Source: PubChem BioAssay
For some assays here: Measured potencies and affinities stand elsewhere. Calls of active or inactive are those of the source. Unless noted, how the calls were made is not given here.

How the values were obtained:
[1] = target: Calcium-dependent protein kinase 1 (Plasmodium falciparum (isolate 3D7)) (UniProt P62344); experiment: PfCDPK1 kinase inhibitors, biochemical, TCAMS library (AID 1159585; cut-off not given, nearly all actives have IC50 up to about 0.98 µM;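 further: inhibitors leave more ATP so luminescence rises with inhibition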); details: recombinant PfCDPK1, Kinase-Glo ATP depletion luminescence
Calcium-dependent protein kinase 1 (Plasmodium falciparum (isolate 3D7)), sequence (P62344 whole entry, looked up): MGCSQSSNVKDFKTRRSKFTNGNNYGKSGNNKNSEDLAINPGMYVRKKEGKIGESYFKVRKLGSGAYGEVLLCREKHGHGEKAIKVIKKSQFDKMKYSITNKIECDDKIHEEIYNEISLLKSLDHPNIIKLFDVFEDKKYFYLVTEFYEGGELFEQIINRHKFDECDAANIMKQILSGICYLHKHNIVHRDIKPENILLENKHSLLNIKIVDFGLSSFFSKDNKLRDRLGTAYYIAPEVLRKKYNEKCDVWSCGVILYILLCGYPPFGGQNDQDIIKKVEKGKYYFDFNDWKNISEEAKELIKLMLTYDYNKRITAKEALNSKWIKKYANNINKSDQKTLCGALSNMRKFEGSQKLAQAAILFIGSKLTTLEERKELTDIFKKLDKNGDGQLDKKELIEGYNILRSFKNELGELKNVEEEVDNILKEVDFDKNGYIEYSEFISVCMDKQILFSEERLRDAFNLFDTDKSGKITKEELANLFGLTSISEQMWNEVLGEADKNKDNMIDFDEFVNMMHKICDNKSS

[2] = target: Plasmodium falciparum protein kinase 6 (PK6, PF3D7_1337100) (UniProt Q8IDW1); experiment: PfPK6 kinase inhibitors, biochemical, TCAMS library (AID 1159586); details: recombinant PfPK6, Kinase-Glo ATP depletion luminescence
Plasmodium falciparum protein kinase 6 (PK6, PF3D7_1337100), sequence (Q8IDW1 1-305): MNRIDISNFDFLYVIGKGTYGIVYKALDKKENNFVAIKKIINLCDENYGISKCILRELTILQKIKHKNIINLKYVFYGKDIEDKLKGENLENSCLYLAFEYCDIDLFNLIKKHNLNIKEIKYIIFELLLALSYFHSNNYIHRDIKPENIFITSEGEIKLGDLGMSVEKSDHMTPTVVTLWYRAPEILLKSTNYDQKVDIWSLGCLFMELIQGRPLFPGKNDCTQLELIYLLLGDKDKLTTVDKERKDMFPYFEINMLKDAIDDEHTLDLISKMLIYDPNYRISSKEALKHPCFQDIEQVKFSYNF

[3] = target: Protein kinase 7 (PK7), Plasmodium falciparum 3D7 (PF3D7_0213400) (UniProt Q7YTF7); experiment: inhibition of Plasmodium PK7 catalytic activity – biochemical, TCAMS antimalarial set, Kinase-Glo luminescence (AID 1159587); details: recombinant PfPK7, Kinase-Glo ATP depletion luminescence
Protein kinase 7 (PK7), Plasmodium falciparum 3D7 (PF3D7_0213400), sequence (Q7YTF7 1-343): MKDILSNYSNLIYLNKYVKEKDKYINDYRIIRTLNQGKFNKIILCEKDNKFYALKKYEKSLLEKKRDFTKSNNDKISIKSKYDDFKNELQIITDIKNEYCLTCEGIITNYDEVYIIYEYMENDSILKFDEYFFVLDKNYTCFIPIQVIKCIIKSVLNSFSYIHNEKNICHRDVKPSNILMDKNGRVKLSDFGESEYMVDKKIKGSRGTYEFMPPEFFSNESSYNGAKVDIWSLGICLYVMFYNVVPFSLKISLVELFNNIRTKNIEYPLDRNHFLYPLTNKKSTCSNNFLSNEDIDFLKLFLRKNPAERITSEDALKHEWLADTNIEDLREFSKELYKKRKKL

[4] = target: Calcium-dependent protein kinase 4 (Plasmodium falciparum (isolate 3D7)) (UniProt Q8IBS5); experiment: PfCDPK4 kinase inhibitors, biochemical, TCAMS library (AID 1159588; cut-off not given, nearly all actives have IC50 up to about 0.91 µM); details: recombinant PfCDPK4, Kinase-Glo ATP depletion luminescence
Calcium-dependent protein kinase 4 (Plasmodium falciparum (isolate 3D7)), sequence (Q8IBS5 whole entry, looked up): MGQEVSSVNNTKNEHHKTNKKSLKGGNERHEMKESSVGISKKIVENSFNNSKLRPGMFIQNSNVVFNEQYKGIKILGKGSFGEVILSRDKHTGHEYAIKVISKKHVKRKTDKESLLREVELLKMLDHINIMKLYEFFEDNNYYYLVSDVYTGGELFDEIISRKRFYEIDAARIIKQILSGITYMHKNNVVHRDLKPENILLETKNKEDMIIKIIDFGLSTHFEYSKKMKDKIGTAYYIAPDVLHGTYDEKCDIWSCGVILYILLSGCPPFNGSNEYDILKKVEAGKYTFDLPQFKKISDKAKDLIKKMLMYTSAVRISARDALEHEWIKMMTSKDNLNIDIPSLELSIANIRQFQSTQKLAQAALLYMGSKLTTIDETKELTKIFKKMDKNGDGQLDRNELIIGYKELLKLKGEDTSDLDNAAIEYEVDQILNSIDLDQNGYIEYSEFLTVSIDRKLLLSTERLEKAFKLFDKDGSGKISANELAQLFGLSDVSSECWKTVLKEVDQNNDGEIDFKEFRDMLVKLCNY

Measured: outcome

CN(C)CCCOc1ccc(-c2nc(-c3ccc4c(c3)CC/C4=N\O)c(-c3ccncc3)[nH]2)cc1
inactive: all assays above

CCC[C@@H]([C@H](CC1CCCCC1)C(=O)N[C@H](C(=O)Nc1nccc(N)n1)C(C)(C)C)N(O)C=O
inactive: all assays above

Oc1ccc2ccccc2c1/C=N/Nc1nc(Nc2ccccc2)nc(N2CCOCC2)n1
inactive: all assays above

O=C(N/N=C/c1nc2ccccc2[nH]1)c1cccc([N+](=O)[O-])c1
inactive: all assays above

Oc1ccc2ccccc2c1/C=N/Nc1nc(Nc2ccccc2)nc(Nc2ccccc2)n1
inactive: all assays above

Nc1cc(/C=C/c2ccc(O)cc2)nc2ccccc12
inactive: all assays above

C/C(=N\NC(N)=O)C1=C(O)C(c2ccccc2)N(C2CCCCC2)C1=O (stereo not drawn)
inactive: all assays above

CCC[C@@H]([C@H](CC1CCCCC1)C(=O)N[C@H](C(=O)Nc1ccccn1)[C@H](C)CC)N(O)C=O
inactive: all assays above

CC1CCC(C[C@H](C(=O)N[C@@H](CCC(=O)N2CCCCC2)C(=O)Nc2nccs2)[C@H](C(C)C)N(O)C=O)CC1 (stereo partly drawn)
inactive: all assays above

CN(C)c1cc(N/N=C/c2cc(Cl)ccc2O)nc(N(C)C)n1
inactive: all assays above

O=C(CSc1cccc[n+]1[O-])c1ccc(Cc2ncc(C(F)(F)F)cc2Cl)s1
inactive: all assays above

O=[N+]([O-])c1ccc(Nc2nc(N/N=C/c3cc(Cl)cc(Cl)c3O)nc(Nc3ccccc3)n2)cc1
inactive: all assays above

O=C(Cc1ccc[n+]([O-])c1)Nc1cccc(-c2cccc(-c3nc4ccc(F)cc4[nH]3)c2)c1
inactive: all assays above

N=C(N)c1ccc(/C=C/c2ccc(C(=N)N)cc2O)cc1
inactive: all assays above

CCn1c(/C=C/c2cc(Br)ccc2O)nc2ccccc2c1=O
inactive: all assays above

COc1ccc(Nc2nc(N/N=C/c3cc(Br)ccc3O)nc(Nc3ccc([N+](=O)[O-])cc3)n2)cc1
inactive: all assays above

CCCCCC(C)C(C)c1cc(O)c2c(c1)OC(C)(C)C/C2=C\c1ccncc1 (stereo not drawn)
inactive: all assays above

CCCCCC(C)C(C)c1cc(O)c2c(c1)OC(C)(C)CC2c1cc[n+]([O-])cc1 (stereo not drawn)
inactive: all assays above

Cc1cc(C)c2c(c1)/C(=N/O)CCN2
inactive: all assays above

CCCCCC(C)C(C)c1cc(O)c2c(c1)OC(C)(C)C=C2c1cc[n+]([O-])cc1 (stereo not drawn)
inactive: all assays above

O=C(Cc1ccc[n+]([O-])c1)Nc1cccc(-c2cccc(-c3nc4ccc(C(F)(F)F)cc4[nH]3)c2)c1
inactive: all assays above

O/N=C1\CCc2cc(-c3cc(-c4ccc(OC5CCNCC5)cc4)oc3-c3ccncc3)ccc21
inactive: all assays above

CCN(CC)CCCN=c1ccn(O)c2cc3ccccc3cc12
inactive: all assays above

Oc1ccc(/C=N/NC(=S)Nc2cccc3ccccc23)c(O)c1
inactive: all assays above

COc1ccc2nc(/N=C(\N)NC(=O)Nc3ccccc3)nc(C)c2c1
inactive: all assays above

Oc1cccc(-c2nc(-c3cccc(I)c3)c(-c3ccc(-c4[nH]c(-c5cccc(O)c5)nc4-c4cccc(I)c4)cc3)[nH]2)c1
inactive: all assays above

NC(N)=N/N=C/c1c[nH]c2ccc(-c3ccccc3)cc12
inactive: all assays above

CCOc1cc(/C=C/c2nc3ccccc3c(=O)[nH]2)cc(Cl)c1O
inactive: all assays above

COc1cc(-c2nc(-c3ccc4c(c3)CC/C4=N\O)c(-c3ccncc3)[nH]2)ccc1OCCN1CCCCC1
inactive: all assays above

C=CC[C@@H](C[C@H](O)[C@H](Cc1ccccc1)NC(=O)c1ccc(-n2cccn2)cc1)C(=O)NC1CCCCC1
inactive: all assays above

O/N=C1\CCc2cc(-c3nc(-c4cccc(OCCNCc5ccc(F)cc5)c4)[nH]c3-c3ccncc3)ccc21
inactive: all assays above

c1cc2nc(CCCCCc3nc4ccc(C5=N[C@H]6CCCC[C@H]6N5)cc4[nH]3)[nH]c2cc1C1=N[C@H]2CCCC[C@H]2N1
inactive: all assays above
